Most compounds without a hit are left out; they make up all but 4.1% or so of the library.
DAX1 inh-1: DAX1 (NR0B1) inhibitors on StAR promoter, primary screen, cell-based, luminescence, SF-1 (NR5A1), full-length DAX-1. HEK293T StAR-luciferase reporter, SF-1/DAX-1 repression relief. inhibition, % at 6.8 µM. 370,000 tested, 1.1% active. AID 652010, 2013;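 active = inhibition above the mean over all tested compounds plus 3 SD, cut at about 3.6% in these data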;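 note: 0% = DAX-1 cells with DMSO and 100% = cells lacking DAX-1 with DMSO; higher inhibition means more luminescence from relief of DAX-1 repression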
ssDAF12 agonist: S. stercoralis DAF-12 nuclear receptor activators, primary screen, cell-based, luminescence, HEK293, GRIP1 co-expression, lit1-tk-luc; Nuclear hormone receptor DAF-12 (Strongyloides stercoralis); HEK293 ssDAF-12/GRIP1 lit1-tk-luc reporter; % of 3 µM dafachronic acid response; activation, % at 6.8 µM; 370,000 tested, 1% active; AID 652126, 2013;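 active = activation above the mean over all tested compounds plus 3 SD, cut at about 0.9% in these data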;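 note: 0% = DMSO-only wells and 100% = 3 µM delta7-dafachronic acid wells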
hcDAF12 agonist: H. contortus DAF-12 nuclear receptor activators, primary screen, cell-based, luminescence, HEK293, lit1-tk-luc reporter; 370,000 tested, 1.4% active; HEK293 hcDAF-12 lit1-tk-luc reporter; 0% DMSO, 100% Δ7-dafachronic acid; activation, % at 6.8 µM;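 active = activation above the mean of all tested compounds plus 3 SD, cut at about 5.5% in these data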;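 note: 100% = response to 3 µM Δ7-dafachronic acid high control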
hgDAF-12 ag: H. glycines DAF-12 receptor agonists, primary screen, cell-based, luminescence, HEK293, GAL4 fusion, UAS-luciferase; activation, % at 6.8 µM; HEK293 GAL4-hgDAF12 UAS-luciferase reporter, agonist luminescence; normalized to butyrate control; Nuclear hormone receptor DAF-12 (Heterodera glycines), GAL4 fusion; 370,000 tested, 1.8% active;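 active = activation above a cutoff set at the mean of all screened compounds plus 3 SD, cut at about 10% in these data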;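 note: 0% = DMSO wells and 100% = sodium butyrate wells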
DAX1 inh-2: DAX1 (NR0B1) inhibitors, primary screen, cell-based, HEK293, Gal4-DAX1, luciferase luminescence; HEK293 Gal4-DAX1 luciferase reporter; inhibition, % at 6.75 µM; 340,000 tested, 0.99% active; AID 504766, 2011;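 active = inhibition above the mean over all tested compounds plus 3 SD, cut at about 4.2% in these data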;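 note: 0% = DAX1-transfected cells with DMSO and 100% = empty-vector control cells with DMSO; inhibition shows as a rise in luminescence from relieved DAX1 repression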
Target sequence (P51843 207-470 limits assumed): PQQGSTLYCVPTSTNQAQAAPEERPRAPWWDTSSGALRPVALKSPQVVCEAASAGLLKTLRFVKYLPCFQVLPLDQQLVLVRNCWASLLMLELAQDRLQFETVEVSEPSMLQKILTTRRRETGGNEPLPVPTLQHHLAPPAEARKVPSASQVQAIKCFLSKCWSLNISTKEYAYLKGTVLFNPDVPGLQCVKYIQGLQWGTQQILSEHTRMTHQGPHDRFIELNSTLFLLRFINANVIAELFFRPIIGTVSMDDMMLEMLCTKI
Active calls of the source: *.

What do the screens show for `COc1ccc(Nc2ccc(C(=O)O)cc2[N+](=O)[O-])cc1`?
DAX1 inh-1: 0; ssDAF12 agonist: -1; hcDAF12 agonist: -2; hgDAF-12 ag: 0; DAX1 inh-2: 2

Results for OC(c1ccc(F)c(F)c1)c1nc(-c2cccc(F)c2)cs1 (stereo unspecified) ?
DAX1 inh-1: -2; ssDAF12 agonist: -1; hcDAF12 agonist: 0; hgDAF-12 ag: 2

How did NCCCn1c(C(=O)c2cc(Cl)c(N)c(Cl)c2)c2ccc(C(F)(F)F)cc2[n+]1[O-] do in these assays?
DAX1 inh-1: 0; ssDAF12 agonist: 0; hcDAF12 agonist: 6.5*; hgDAF-12 ag: 1; DAX1 inh-2: 2

What do the screens show for `COc1ccc(C(=O)C2(C(=O)Nc3cc(C)cc(C)c3)CC(c3ccccc3C(F)(F)F)=NO2)cc1` (stereo unspecified)?
DAX1 inh-1: -1; ssDAF12 agonist: 0; hcDAF12 agonist: -1; hgDAF-12 ag: 0

Results for C[C@H](NC(=O)c1ccco1)C(=O)Nc1nnc(SCc2ccccc2)s1 ?
DAX1 inh-1: 3.7*; ssDAF12 agonist: -1; hcDAF12 agonist: 1; hgDAF-12 ag: 1; DAX1 inh-2: 0

Results for O=C1Nc2ccc(F)cc2C12Nc1ccccc1-c1nnc(SCc3ccccc3)nc1O2 (stereo unspecified) ?
DAX1 inh-1: 0; ssDAF12 agonist: -1; hcDAF12 agonist: 5.6*; hgDAF-12 ag: 0; DAX1 inh-2: 0

Results for CCOC(=O)/C(C#N)=C/c1cc2ccccc2nc1N1CCOCC1 ?
DAX1 inh-1: 0; ssDAF12 agonist: -1; hcDAF12 agonist: 0; hgDAF-12 ag: -2; DAX1 inh-2: 0

Results for Brc1ccc(OCc2nc3ccccc3[nH]2)cc1 ?
DAX1 inh-1: 2; ssDAF12 agonist: 0; hcDAF12 agonist: 6.0*; hgDAF-12 ag: 12*; DAX1 inh-2: 4

Results for CCCNC(=O)c1csc(Nc2cccc3ccccc23)n1 ?
DAX1 inh-1: 0; ssDAF12 agonist: -1; hcDAF12 agonist: 1; hgDAF-12 ag: 1; DAX1 inh-2: -2

Results for CC(NC(=O)Nc1ccc(Cl)cc1)C(c1cccs1)N1CCOCC1 (stereo unspecified) ?
DAX1 inh-1: -1; ssDAF12 agonist: 1.5*; hcDAF12 agonist: -1; hgDAF-12 ag: -1; DAX1 inh-2: 0

What do the screens show for `COc1ccc(NS(=O)(=O)c2ccc(N3C(=O)CCC3=O)cc2)cc1`?
DAX1 inh-1: -1; ssDAF12 agonist: -2; hcDAF12 agonist: -1; hgDAF-12 ag: -1; DAX1 inh-2: 4.7*

How did Cc1ccc(SCCC(=O)N2CCC(C)CC2)cc1 do in these assays?
DAX1 inh-1: 1; ssDAF12 agonist: 0; hcDAF12 agonist: 2; hgDAF-12 ag: 9; DAX1 inh-2: 5.7*

How did O=C(O)CCc1ccc(-c2cccs2)n1NC(=O)c1cccs1 do in these assays?
DAX1 inh-1: 0; ssDAF12 agonist: -1; hcDAF12 agonist: -1; hgDAF-12 ag: -4; DAX1 inh-2: 4.5*

What do the screens show for `O=C(CSc1nc2cc(Cl)ccc2s1)c1cc2ccccc2o1`?
DAX1 inh-1: 1; ssDAF12 agonist: 3.4*; hcDAF12 agonist: 2; hgDAF-12 ag: 3; DAX1 inh-2: 0

How did COc1cc2c(OC(C)=O)c3c(c(-c4ccc5c(c4)OCO5)c2cc1OC)C(=O)OC3 do in these assays?
DAX1 inh-1: 1; ssDAF12 agonist: -1; hcDAF12 agonist: -1; hgDAF-12 ag: -7; DAX1 inh-2: 1

How did CCc1ccc(-c2nc(CCl)cs2)cc1 do in these assays?
DAX1 inh-1: 3; ssDAF12 agonist: 0; hcDAF12 agonist: 6; hgDAF-12 ag: 12*; DAX1 inh-2: 1

How did Cc1ccc(-c2nc(N=Nc3ccc(O)cc3)n[nH]2)cc1 do in these assays?
DAX1 inh-1: 3; ssDAF12 agonist: -2; hcDAF12 agonist: 0; hgDAF-12 ag: 11*; DAX1 inh-2: -1

How did CCCCc1cccc2[nH]cc(C)c12 do in these assays?
DAX1 inh-1: 0; ssDAF12 agonist: -2; hcDAF12 agonist: -1; hgDAF-12 ag: 2

Results for COc1ccc(OCC(=O)Nc2nccs2)cc1 ?
DAX1 inh-1: 3; ssDAF12 agonist: 0; hcDAF12 agonist: 6.1*; hgDAF-12 ag: 8; DAX1 inh-2: -2

Results for CCCCn1c(N)c(N(CC(C)C)C(=O)c2oc3ccc(OCC)cc3c2C)c(=O)[nH]c1=O ?
DAX1 inh-1: -2; ssDAF12 agonist: -1; hcDAF12 agonist: 1; hgDAF-12 ag: -3; DAX1 inh-2: 0

What do the screens show for `CCCc1ccc(OCc2ccc(C(=O)O)o2)c(OC)c1`?
DAX1 inh-1: 3; ssDAF12 agonist: 0; hcDAF12 agonist: 4; hgDAF-12 ag: 8; DAX1 inh-2: -2

What do the screens show for `COc1cc(/C=N/Nc2ccccn2)ccc1OCC(C)C`?
DAX1 inh-1: 3; ssDAF12 agonist: -1; hcDAF12 agonist: 2; hgDAF-12 ag: 11*; DAX1 inh-2: 0

How did O=C(NC1CCCCC1)c1ccc(-c2cn[nH]c2)c2ccoc12 do in these assays?
DAX1 inh-1: 1; ssDAF12 agonist: -1; hcDAF12 agonist: -1; hgDAF-12 ag: 13*

Results for CC(=NNc1cc(C)c2ccccc2n1)c1ccccn1 ?
DAX1 inh-1: 2; ssDAF12 agonist: 0.9*; hcDAF12 agonist: 2; hgDAF-12 ag: -1

Results for CCN(CC)CCCC(C)Nc1nccc2cccc(Cl)c12 (stereo unspecified) ?
DAX1 inh-1: 1; ssDAF12 agonist: -1; hcDAF12 agonist: 1; hgDAF-12 ag: 1; DAX1 inh-2: 1

Results for COc1cccc(/C=N/NC(=S)Nc2cccnc2)c1 ?
DAX1 inh-1: 1; ssDAF12 agonist: -2; hcDAF12 agonist: -1; hgDAF-12 ag: 1; DAX1 inh-2: -1
